Results: PubChem BioAssay AID2654 (Johns Hopkins Ion Channel Center, 2010)
Results with a measured potency or affinity are listed apart. The source made the active and inactive calls.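 The calls were made as follows: active = increase of the KCNQ2 potassium channel current at -35 mV by at least one tested dose; inactive = no tested dose increases that current.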

The molecules below were run against Potassium voltage-gated channel subfamily KQT member 2 (Rattus norvegicus) (UniProt O88943) (assay: potentiation of rat KCNQ2 current – cell-based, retigabine-insensitive compounds, dose response (AID 2654)). Settings: KCNQ2-CHO cells, automated patch clamp current potentiation; at 30 µM (top of the series).
Chain of Potassium voltage-gated channel subfamily KQT member 2 (Rattus norvegicus) (O88943 whole entry, looked up): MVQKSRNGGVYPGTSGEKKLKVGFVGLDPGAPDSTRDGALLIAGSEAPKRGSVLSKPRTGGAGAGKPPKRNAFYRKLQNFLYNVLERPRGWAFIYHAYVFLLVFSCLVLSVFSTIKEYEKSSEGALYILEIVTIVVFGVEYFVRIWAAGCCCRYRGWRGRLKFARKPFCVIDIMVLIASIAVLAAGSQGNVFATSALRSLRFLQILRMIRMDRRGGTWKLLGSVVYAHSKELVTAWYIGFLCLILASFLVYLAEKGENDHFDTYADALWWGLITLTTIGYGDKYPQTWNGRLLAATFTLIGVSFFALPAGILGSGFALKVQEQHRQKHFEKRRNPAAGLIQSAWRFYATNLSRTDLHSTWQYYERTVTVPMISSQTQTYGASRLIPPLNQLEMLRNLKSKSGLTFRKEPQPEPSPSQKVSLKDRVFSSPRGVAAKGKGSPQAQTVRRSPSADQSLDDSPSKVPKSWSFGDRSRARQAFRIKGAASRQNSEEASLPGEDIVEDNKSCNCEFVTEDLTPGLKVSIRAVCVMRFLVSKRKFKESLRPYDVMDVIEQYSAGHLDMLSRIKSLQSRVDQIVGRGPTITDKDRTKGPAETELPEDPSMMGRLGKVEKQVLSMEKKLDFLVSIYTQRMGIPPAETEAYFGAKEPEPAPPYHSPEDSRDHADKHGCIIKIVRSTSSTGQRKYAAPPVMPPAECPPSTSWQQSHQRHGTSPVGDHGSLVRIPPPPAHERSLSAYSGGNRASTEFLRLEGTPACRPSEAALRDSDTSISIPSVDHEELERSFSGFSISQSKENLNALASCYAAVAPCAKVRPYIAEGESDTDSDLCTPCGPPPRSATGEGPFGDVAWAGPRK

Q: How did the outcome turn out when S=C(NCc1ccco1)Nc1cccnc1 was run?
A: The outcome was “inactive”.

Q: COc1cccc(NC(=O)Nc2cccnc2)c1 was tested. Which outcome did it give?
A: Its outcome is “inactive”.

Q: With O=C(NCc1ccc(Cl)cc1Cl)Nc1nccs1 as the molecule, how does the outcome read?
A: The outcome was “inactive”.

Q: Which outcome does the source give for Cc1nc(F)ccc1NC(=O)NCc1ccc(Cl)cc1Cl here?
A: Its outcome is “inactive”.

Q: How did the outcome turn out when O=C(NCc1ccc(Cl)cc1Cl)Nc1ccc(Br)nc1 was run?
A: The outcome was “inactive”.

Q: Fc1ccc(NC(=S)Nc2cccnc2)c(Cl)c1 was tested. Which outcome did it give?
A: Its outcome is “inactive”.

Q: COc1ccccc1NC(=O)Nc1cccnc1 was tested. Which outcome did it give?
A: The outcome was “inactive”.

Q: Which outcome does the source give for Cc1cc(NC(=O)NCc2ccc(Cl)cc2Cl)cnc1Br here?
A: Its outcome is “inactive”.

Q: For COc1ccc(Cl)cc1NC(=S)Nc1cccnc1, which outcome is on record?
A: Its outcome is “inactive”.

Q: Which outcome does the source give for Cc1ccnc(NC(=O)NCc2ccc(Cl)cc2Cl)c1 here?
A: Its outcome is “inactive”.

Q: Which outcome does the source give for O=C(Nc1cccnc1)Nc1ccc(Cl)c(Cl)c1 here?
A: The outcome was “inactive”.

Q: Which outcome does the source give for Cc1cc(Cl)ccc1NC(=S)Nc1cccnc1 here?
A: The outcome was “inactive”.

Q: FC(F)(F)c1cccc(NC(=S)Nc2cccnc2)c1 was tested. Which potentiation did it give?
A: The potentiation was 96.9.

Q: Which outcome does the source give for COc1ccc(NC(=S)Nc2cccnc2)c(OC)c1 here?
A: The outcome was “inactive”.

Q: For Cc1cncc(NC(=O)NCc2ccc(Cl)cc2Cl)c1, which outcome is on record?
A: Its outcome is “inactive”.

Q: S=C(Nc1ccc(Cl)cc1)Nc1cccnc1 was tested. Which outcome did it give?
A: Its outcome is “inactive”.

Q: With Cc1ccc(Cl)cc1NC(=O)Nc1cccnc1 as the molecule, how does the outcome read?
A: Its outcome is “inactive”.

Q: For Cc1cc(NC(=O)NCc2ccc(Cl)cc2Cl)cnc1Cl, which outcome is on record?
A: The outcome was “inactive”.

Q: O=C(Nc1cccnc1)N1CCOCC1 was tested. Which outcome did it give?
A: Its outcome is “inactive”.

Q: With Cc1cc(NC(=O)Nc2cccc(F)c2)cnc1Cl as the molecule, how does the outcome read?
A: Its outcome is “inactive”.

Q: For S=C(NCC1CCCCC1)Nc1cccnc1, which outcome is on record?
A: The outcome was “inactive”.

Q: With O=C(Nc1cccnc1)Nc1ccc(Cl)cc1Cl as the molecule, how does the outcome read?
A: The outcome was “inactive”.

Q: How did the outcome turn out when COc1ccc(C)cc1NC(=O)Nc1cccnc1 was run?
A: Its outcome is “inactive”.

Q: Fc1ccc(NC(=S)Nc2cccnc2)cc1Cl was tested. Which outcome did it give?
A: Its outcome is “inactive”.

Q: For CCOc1ccccc1NC(=O)Nc1cccnc1, which outcome is on record?
A: Its outcome is “inactive”.

Q: How did the outcome turn out when S=C(NCc1ccc(Cl)cc1Cl)Nc1cccnc1 was run?
A: The outcome was “inactive”.

Q: Which potentiation does the source give for O=C(Nc1cccnc1)Nc1ccc2c(c1)CCC2 here?
A: The potentiation was 103.

Q: Which outcome does the source give for COc1nccc(NC(=O)Nc2cccc(F)c2)n1 here?
A: The outcome was “inactive”.
